{"source": "the supplement of paper PMC13380429", "key": {"[1]": {"tested_on": "Vero E6 infected with SARS-CoV-2", "test": "morphology score (similarity to uninfected cells); higher = more like uninfected cells", "conditions": "24 h"}, "[2]": {"tested_on": "Vero E6 infected with SARS-CoV-2", "test": "SARS-CoV-2 infection rate relative to infected DMSO; higher = more infection, active = 60 or less", "conditions": "24 h"}}}
{"smiles": "C[C@@H]1CN(CCCn2c3ccccc3c3ccccc32)C[C@H](C)N1", "note": "[rimcazole] (10 µM)", "values": [{"measurement": "morphology score", "setting": "[1]", "result": 0.623}, {"measurement": "SARS-CoV-2 infection rate", "setting": "[2]", "result": "19.5% (active)"}]}
{"smiles": "CCNC(=O)c1noc(-c2cc(C(C)C)c(O)cc2O)c1-c1ccc(CN2CCOCC2)cc1", "note": "(0.833333 µM)", "values": [{"measurement": "morphology score", "setting": "[1]", "result": 0.0632}, {"measurement": "SARS-CoV-2 infection rate", "setting": "[2]", "result": "94% (inactive)"}]}
{"smiles": "Cc1cc(C(C)(C)CC(C)(C)C)ccc1OCCOCC[N+](C)(C)Cc1ccccc1", "note": "[methylbenzethonium-chloride] (10 µM)", "values": [{"measurement": "morphology score", "setting": "[1]", "result": -0.0681}, {"measurement": "SARS-CoV-2 infection rate", "setting": "[2]", "result": "101% (inactive)"}]}
{"smiles": "CC(C)Oc1ccc(-c2nc(-c3cccc4c3CC[C@@H]4NCCO)no2)cc1C#N", "note": "[ozanimod] (0.833333 µM)", "values": [{"measurement": "morphology score", "setting": "[1]", "result": 0.262}, {"measurement": "SARS-CoV-2 infection rate", "setting": "[2]", "result": "101% (inactive)"}]}
{"smiles": "FC(F)(F)c1ccccc1-c1cc(C(F)(F)F)c2[nH]c(C3=NOC4(CCCCC4)C3)nc2c1", "note": "(10 µM)", "values": [{"measurement": "morphology score", "setting": "[1]", "result": -0.000445}, {"measurement": "SARS-CoV-2 infection rate", "setting": "[2]", "result": "104% (inactive)"}]}
{"smiles": "CCC(NC(C)C)C(O)c1ccc(O)c(O)c1", "note": "(stereo not drawn) [isoetharine] (10 µM)", "values": [{"measurement": "morphology score", "setting": "[1]", "result": 0.128}, {"measurement": "SARS-CoV-2 infection rate", "setting": "[2]", "result": "93% (inactive)"}]}
{"smiles": "C=C(C)[C@@H]1CC[C@]2(C(=O)O)CC[C@]3(C)[C@H](CC[C@@H]4[C@@]5(C)CC[C@H](O)C(C)(C)[C@@H]5CC[C@]43C)[C@@H]12", "note": "[betulinic-acid] (10 µM)", "values": [{"measurement": "morphology score", "setting": "[1]", "result": 0.0296}, {"measurement": "SARS-CoV-2 infection rate", "setting": "[2]", "result": "108% (inactive)"}]}
{"smiles": "CN/C(=N\\c1ccc(C2=NNC(=O)CC2C)cc1)NC#N", "note": "(stereo not drawn) [siguazodan] (10 µM)", "values": [{"measurement": "morphology score", "setting": "[1]", "result": 0.0721}, {"measurement": "SARS-CoV-2 infection rate", "setting": "[2]", "result": "109% (inactive)"}]}
{"smiles": "NC[C@H]1O[C@H](O[C@H]2[C@H](O)[C@@H](O[C@H]3O[C@H](CO)[C@@H](O)[C@H](N)[C@H]3O)[C@H](N)C[C@@H]2N)[C@H](O)[C@@H](O)[C@@H]1O", "note": "[kanamycin] (10 µM)", "values": [{"measurement": "morphology score", "setting": "[1]", "result": 0.227}, {"measurement": "SARS-CoV-2 infection rate", "setting": "[2]", "result": "100% (inactive)"}]}
